In the supplement of paper PMC9262897, “Low-cost anti-mycobacterial drug discovery using engineered E. coli” (Nature Communications, 2022):
Structures can show the parent of a compound that is named as a salt. ± gives the standard deviation of the averaged measurements.

Tested on: E. coli TESEC Alr+ wild-type control
Assay: growth (OD600 after 10 h); higher = more growth (less inhibition)
Settings: compound 0.1 mM; raw OD600 reference: median of DMSO wells 0.241, cell-free background 0.041
Procedure: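 TESEC Mtb Alr E. coli, or the Alr+ wild-type control, in 384-well plates with Prestwick library compounds at 0.1 mM and 1% DMSO, across arabinose induction levels of 1E3 to 1E7 nM. Growth is read as OD600 after 10 h at 37 °C in triplicate biological replicates.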

Row | SMILES | growth
1 | Cc1onc(-c2c(F)cccc2Cl)c1C(=O)N[C@@H]1C(=O)N2[C@@H]1SC(C)(C)[C@@H]2C(=O)O [Flucloxacillin sodium] | 0.228 ± 0.0096
2 | CN(C/C=C/c1ccccc1)Cc1cccc2ccccc12 [Naftifine hydrochloride] | 0.0432 ± 0.0006
3 | COc1ccccc1Oc1c(NS(=O)(=O)c2ccc(C(C)(C)C)cc2)nc(-c2ncccn2)nc1OCCO [Bosentan] | 0.227 ± 0.0037
4 | O=C(O)CCC(=O)Nc1ccc(S(=O)(=O)Nc2nccs2)cc1 [Succinylsulfathiazole] | 0.257 ± 0.0064
5 | NC(=O)OCC(O)COc1ccc(Cl)cc1 (centres undefined) [Chlorphensin carbamate] | 0.251 ± 0.011
6 | C(=C\c1ccccc1)/CN1CCN(C(c2ccccc2)c2ccccc2)CC1 [Cinnarizine] | 0.202 ± 0.0048
7 | Cc1ccccc1OCC(O)CO (centres undefined) [Mephenesin] | 0.258 ± 0.0026
8 | O=C(O)CN(CCN(CC(=O)O)CC(=O)O)CCN(CC(=O)O)CC(=O)O [Pentetic acid] | 0.049 ± 0.00062
9 | CC(=O)OCC(=O)[C@@]1(OC(C)=O)[C@@H](C)C[C@H]2[C@@H]3C[C@H](F)C4=CC(=O)C=C[C@]4(C)[C@@]3(F)[C@@H](O)C[C@@]21C [Diflorasone Diacetate] | 0.159 ± 0.0032
10 | O=C1C(CC[S+]([O-])c2ccccc2)C(=O)N(c2ccccc2)N1c1ccccc1 (centres undefined) [Sulfinpyrazone] | 0.167 ± 0.0026
11 | O=C(CCNNC(=O)c1ccncc1)NCc1ccccc1 [Nialamide] | 0.237 ± 0.0061
12 | C[N+]1(C)CCC(=C(c2ccccc2)c2ccccc2)CC1 [Diphemanil methylsulfate] | 0.206 ± 0.0076
13 | Cc1ccc(C)c(OCCCC(C)(C)C(=O)O)c1 [Gemfibrozil] | 0.2143 ± 0.0012
14 | O=C1CCc2cc(OCCCCc3nnnn3C3CCCCC3)ccc2N1 [Cilostazol] | 0.148 ± 0.028
15 | COc1cc(C(=O)NCc2ccc(OCCN(C)C)cc2)cc(OC)c1OC [Trimethobenzamide hydrochloride] | 0.2204 ± 0.0014
16 | Cc1nnc(SCC2=C(C(=O)O)N3C(=O)[C@@H](NC(=O)Cn4cnnn4)[C@H]3SC2)s1 [Cefazolin sodium salt] | 0.286 ± 0.013
17 | N#Cc1ccc(C(c2ccc(C#N)cc2)n2cncn2)cc1 [Letrozole] | 0.2404 ± 0.0017
18 | CCOc1nc2cccc(C(=O)O)c2n1Cc1ccc(-c2ccccc2-c2nnn[nH]2)cc1 [Candesartan] | 0.238 ± 0.0077
19 | CC(CNC1CCCCC1)OC(=O)c1ccccc1 (centres undefined) [Hexylcaine hydrochloride] | 0.242 ± 0.016
20 | C#C[C@]1(O)CC[C@H]2[C@@H]3CCC4=Cc5oncc5C[C@]4(C)[C@H]3CC[C@@]21C [Danazol] | 0.154 ± 0.027
21 | CC1CC(OC(=O)c2ccccc2O)CC(C)(C)C1 (centres undefined) [Homosalate] | 0.248 ± 0.0027
22 | CCOc1ccc2c(c1)C(C)=CC(C)(C)N2 [Ethoxyquin] | 0.183 ± 0.0075
23 | CN(C)CCN(Cc1ccc(Cl)cc1)c1ccccn1 [Chloropyramine hydrochloride] | 0.189 ± 0.0042
24 | COc1ccc([C@@H]2CC(=O)c3c(O)cc(O[C@@H]4O[C@H](CO[C@@H]5O[C@@H](C)[C@H](O)[C@@H](O)[C@H]5O)[C@@H](O)[C@H](O)[C@H]4O)cc3O2)cc1O [Hesperidin] | 0.223 ± 0.0074
25 | CO[C@H]1C[C@H](O[C@H]2[C@H](C)[C@@H](O[C@@H]3O[C@H](C)C[C@H](N(C)C)[C@H]3OC(C)=O)[C@@H](C)C[C@@]3(CO3)C(=O)[C@H](C)[C@@H](OC(C)=O)[C@@H](C)[C@@H](C)OC(=O)[C@@H]2C)O[C@@H](C)[C@@H]1OC(C)=O [Troleandomycin] | 0.0738 ± 0.00081
26 | CCCCCN(CCCCC)C(=O)C(CCC(=O)O)NC(=O)c1ccc(Cl)c(Cl)c1 (centres undefined) [Lorglumide sodium salt] | 0.152 ± 0.0035
27 | CC(Oc1ccccc1)C(=O)N[C@@H]1C(=O)N2[C@@H]1SC(C)(C)[C@@H]2C(=O)O (some centres undefined) [Phenethicillin potassium salt] | 0.267 ± 0.018
28 | C#C[C@]1(O)CC[C@H]2[C@@H]3CCC4=CC(=O)CC[C@@H]4[C@H]3CC[C@@]21C [Norethindrone] | 0.196 ± 0.042
29 | CC[C@H](C)[C@H](N)C1=N[C@H](C(=O)N[C@@H](CC(C)C)C(=O)N[C@H](CCC(=O)O)C(=O)N[C@H](C(=O)N[C@H]2CCCCNC(=O)[C@H](CC(N)=O)NC(=O)[C@@H](CC(=O)O)NC(=O)[C@H](Cc3cnc[nH]3)NC(=O)[C@@H](Cc3ccccc3)NC(=O)[C@H]([C@@H](C)CC)NC(=O)[C@@H](CCCN)NC2=O)[C@@H](C)CC)CS1 [Bacitracin] | 0.306 ± 0.0084
